# SKN-1 block = blocks SKN-1 activity in C. elegans; C. elegans VP596 Pgst-4::GFP/RFP ratio, acrylamide-induced, 24 h; inhibition, % at 21.8 µM; hit rate 0.49% among 360,000;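 active = interference check ratio from 0.5 to 1.5 plus GFP to RFP signal ratio inhibition reaching or exceeding a fixed threshold, cut at about 30% in these data, passing the limit was not always enough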
# hiPSC survival = hiPSC single-cell survival enhancement; survival enhancement, % at 20 µM; hit rate 0.044% among 360,000; ATPlite luminescence; 100% = ROCK inhibitor wells, 0% = DMSO; in the data active = survival enhancement above about 18%;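 note: cells exposed to compounds for 16 hours before the ATP read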
# CRFR2-BP antag = antagonists of CRF-binding protein/CRF-R2 receptor complex; hit rate 0.59% among 350,000; HEK293 CRF-R2/CRF-BP, CRF-induced calcium fluorescence; AID 588475; inhibition, % at 11.8 µM;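 active = inhibition of the ligand-induced calcium signal above about 50% at the single tested concentration, limit read from the data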
# CRFBP-R2 agonist = agonists of human CRF-binding protein/CRF-R2 receptor complex; activation, % at 13.2 µM; HEK293 CRF-R2/CRF-BP, calcium dye fluorescence (FLIPR); percent of saturating CRF peptide response; hit rate 0.46% among 350,000;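 active = activation of at least 50%, plus an integration ratio under a set limit after plate pattern correction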;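 note: plate controls were neutral control wells without compound for no effect and CRF at EC100 for full effect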
# TAG inh = inhibitors of triacylglycerol accumulation | hit rate 0.66% among 230,000 | inhibition, % at 12.5 µM | H9c2 cells, Nile Red lipid (TAG) fluorescence; cells loaded with 200 µM oleic acid;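 active = pattern-corrected inhibition of lipid staining of at least 50% with the nuclear-stain viability signal not falling by more than 50%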;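 note: 0% = DMSO wells and 100% = triacsin C control wells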
# Cardio protect = modulators protecting cardiomyocytes from myocardial damage; AID 588492; protection from H2O2 cell death, % at 20 µM; H9c2 cardiomyocytes, H2O2 injury protection, ATPLite, 2 h; hit rate 0.63% among 360,000;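 active = compounds giving at least 50% protection of heart cells from peroxide-induced death in the single-dose screen, raw or plate-pattern-corrected value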;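 note: 0% = DMSO wells with peroxide and 100% = DMSO wells without peroxide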
# The depositor's hits bear a star; . = no result given; ! = repeats disagree. Only some compounds are listed: those with a hit (about 2.5% of all), similar ones and a draw of the others.
SMILES,SKN-1 block,hiPSC survival,CRFR2-BP antag,CRFBP-R2 agonist,TAG inh,Cardio protect
CN(C)c1ccc(C(CC(=O)O)NC(=O)c2ccc(Cl)cc2)cc1 (stereo unspecified),8,1,2,-2,27,-1
CC(=O)c1ccc(N2CCN(C(=O)c3cccc(Oc4ccccc4)c3)CC2)cc1,12,0,78*,-1,-14,-16
COc1ccc(Cl)c2c1[nH]c1nc(SCc3ccccn3)nnc12,3,0,9,0,15,64*
CC(C)COc1ccc(CNC(=S)Nc2ccccc2)cc1Cl,8,-1,107*,4,.,-14
COc1ccc(OC2CCN(S(=O)(=O)c3ccc(C(C)=O)cc3)CC2)cc1,-1,0,14,0,.,3
COc1ccc(/C=N/NC(=O)c2cc3c(OC)ccc(OC)c3[nH]2)cc1O,-7,0,0,-2,.,66*
COc1ccc(NC(=O)c2cc(C(=O)Nc3ccc(OC)cc3OC)cc([N+](=O)[O-])c2)c(OC)c1,-4,0,50*,7,7,4
COc1ccc(Cn2nc(C(=O)O)c3ccccc3c2=O)cc1F,-7,-1,-14,-2,.,35
CCN(CC)c1ccc2cc(-c3nc4ccccc4[nH]3)c(=O)oc2c1,-34,-2,-190,227*,.,-22
CCOC(=O)CN1C(=O)S/C(=C/C=C/c2ccc(N(C)C)cc2)C1=O,57,-1,-127,90*,.,-6
CCn1c2ccccc2c2cc(NC(=O)CSc3nnc(-c4ccc(OC)c(OC)c4)n3N)ccc21,36*,1,-2,-1,.,38
N#CCCN(C(=O)COC(=O)CCc1nc2ccccc2c(=O)[nH]1)c1ccc(F)cc1,-9,0,7,0,5,54*
COC(=O)c1c(C)c2c(C)cc3ccccn3c-2c1C(=O)OC,3,8,-20,30,.,6
COc1ccccc1CNC(=O)COC(=O)C12CC3CC(CC(O)(C3)C1)C2,-12,0,1,0,7,1
CN1C(=O)[C@@](O)(c2cn(C)c3ccccc23)c2cc(Br)ccc21,-5,.,.,.,.,.
Cc1cc2c(cc1C)-n1nnnc1C(N(Cc1ccccc1)Cc1ccccc1)C(=O)N2 (stereo unspecified),-2,.,.,.,.,.
Cc1ccc(-n2cccc2/C=C2/C(=N)N3C(=NC2=O)SN=C3S(C)(=O)=O)cc1Cl,17,0,50*,1,.,-5
COc1ccc(-c2nc(CS(=O)(=O)CC(=O)NCCCN3CCN(C)CC3)c(C)o2)cc1,4,0,-4,0,.,0
c1ccc(Oc2cccc(OCCCCSc3ncccn3)c2)cc1,7,2,-74,51*,20,-10
COc1ccc(N2CCN(c3cncc(C)n3)CC2)cc1,8,-1,.,.,7,-1
CC1(C)CC(NCCC(c2ccccc2)c2ccco2)CCO1 (stereo unspecified),-14,0,97*,0,-2,2
O=C(CSc1ncc(-c2ccccc2)n1C1CCCC1)N1CCc2ccccc21,2,1,-124,102*,.,-12
Cc1ccc2nc(/C(C#N)=C/c3ccccc3C(=O)O)[nH]c2c1,9,0,15,1,0,3
O=C(Nc1cccc(F)c1)C1CCCN1C(=O)OCc1ccccc1 (stereo unspecified),-10,0,-2,-2,.,-2
Clc1ccc(-c2cn3c(n2)-c2ccccc2C3)cc1Cl,40*,-3,-9,-1,.,-7
SMILES,SKN-1 block,hiPSC survival,CRFR2-BP antag,CRFBP-R2 agonist,TAG inh,Cardio protect
Clc1ccc(OCCSc2ncccn2)cc1,38*,-2,-3,-1,-1,-13
Cc1ccnc(N=O)c1,3,-2,7,-4,-1,6
COc1ccc(CC(=O)OC(C)C(=O)NCc2ccc3c(c2)OCO3)cc1OC (stereo unspecified),-2,0,12,-3,25,-4
O=C1N(Cc2ccccc2)CC2(Br)COCOC12O (stereo unspecified),11,1,-22,2,-8,7
O=C1CC(c2ccccc2)c2cc(O)ccc2O1 (stereo unspecified),-2,-1,-6,-1,.,10
O=C(COC(=O)c1ccc[nH]c1=O)NCC12CC3CC(CC(C3)C1)C2,-12,1,0,-1,19,9
NC(=O)c1ccccc1OCC(=O)NC12CC3CC(CC(C3)C1)C2,2,1,-13,2,5,56*
COc1ccc(-n2c(C)cc(C(=O)CCl)c2C)cc1,5,-1,-21,-3,64*,-13
CCc1cccc(C)c1NC(=S)N1CCCCC1c1cccnc1 (stereo unspecified),-7,-1,17,54*,-4,-6
C=CCNC(=O)c1cc(-c2cccnc2)nc2ccccc12,14,-1,0,-2,.,5
O=C(NCc1ccccc1Cl)c1ccc2sc([C@H]3C[C@H](O)[C@@H](CO)O3)nc2c1,27,-1,.,.,-9,9
COc1ccc(OC)c(NC(=O)Nc2nc(C(N)CCc3ccccc3)cs2)c1 (stereo unspecified),18,-2,.,.,103,-12
C=CCNc1nc(NCCN2CCOCC2)nc(N2CCOCC2)n1,35*,1,13,-1,-16,-12
CC(=O)c1cccc(NC(=O)C(C)OC(=O)CCc2nc3ccccc3c(=O)[nH]2)c1 (stereo unspecified),-3,3,-5,-2,-25,52*
O=C(Nc1ccc(C2CC2(Cl)Cl)cc1)c1ccccc1Br (stereo unspecified),47*,1,21,0,.,-20
Clc1ccc(SCc2cc(Cl)nc(-c3ccccc3)n2)cc1,25,0,6,1,.,-7
O=C(OCc1ccccc1)N1CCN(C(c2ccnc3ccccc23)c2nnnn2-c2ccc3c(c2)OCCO3)CC1 (stereo unspecified),15,-1,.,.,.,.
Cc1nn2c(NCc3ccccn3)cc(C(C)(C)C)nc2c1-c1ccccc1,7,-1,9,-1,-11,4
COc1ccccc1NC(=O)CCSc1nnnn1C,-19,-3,-144,121*,-4,7
CC(=O)N1CCOc2ccc(S(=O)(=O)N3CCC(C(=O)NCc4ccc(Cl)cc4)CC3)cc21,18,2,3,0,11,0
O=C(CCC(=O)N1CCOc2ccc(Cl)cc21)N1CCN(c2ccccn2)CC1,10,2,6,-10,-14,-2
CN1CCCCCC1=Nc1ccc([N+](=O)[O-])cc1,-2,0,-2,0,-9,-4
CCC1OC2(C)OC(=N)C1(C#N)C(C#N)(C#N)C2c1ccccc1 (stereo unspecified),47*,0,-20,28,11,7
C=CC[C@@H](CC(=O)N[C@H](CO)Cc1ccccc1)C(=O)N[C@@H](COC(=O)[C@@H](CC=C)CC(=O)OC(C)(C)C)Cc1ccccc1,1,-1,-18,0,22,63*
